# In the library only some 1.1% were active in any assay of this set; here they are far more common.
# LRH-1 inv ag – NR5A2 inverse agonism in reporter assay; HEK293T StAR-luciferase reporter, LRH-1 transfected, 24 h; inhibition, % at 3.6 µM; actives 0.13% (n = 360,000); AID 602396;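 active means inhibition above the mean inhibition of all tested compounds plus 3 SD, cut at about 73% in these data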;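 further: 0% = DMSO wells and 100% = reporter-only cells lacking LRH-1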
# Target sequence (O00482 whole entry, looked up): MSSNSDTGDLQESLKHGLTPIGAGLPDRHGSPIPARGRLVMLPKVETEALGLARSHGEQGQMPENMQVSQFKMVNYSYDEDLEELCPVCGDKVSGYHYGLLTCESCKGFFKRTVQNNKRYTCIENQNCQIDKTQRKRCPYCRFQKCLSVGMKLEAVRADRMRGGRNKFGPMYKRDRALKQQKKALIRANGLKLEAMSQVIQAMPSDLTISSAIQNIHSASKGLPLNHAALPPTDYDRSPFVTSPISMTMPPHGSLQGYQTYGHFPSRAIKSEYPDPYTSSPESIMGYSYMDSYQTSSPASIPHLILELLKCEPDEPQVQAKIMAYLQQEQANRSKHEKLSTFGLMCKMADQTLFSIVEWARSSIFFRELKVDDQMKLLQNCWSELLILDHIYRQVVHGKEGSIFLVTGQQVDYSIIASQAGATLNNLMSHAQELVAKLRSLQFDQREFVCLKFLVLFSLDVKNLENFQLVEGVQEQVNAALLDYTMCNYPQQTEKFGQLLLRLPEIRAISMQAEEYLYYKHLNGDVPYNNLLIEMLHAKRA
# NR2F2 inh – blocks human COUP-TFII nuclear receptor; P24468; HEK293T NGFI-A luciferase reporter, luminescence; inhibition, % at 8.6 µM; actives 0.7% (n = 370,000);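 active means inhibition above a per-plate cutoff, mean inhibition of test wells between control levels plus 3 SD, cut at about 38% in these data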;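 further: cells cotransfected with COUP-TFII expression vector driving the NGFI-A reporter; 0% = median of COUP-TF2 test wells and 100% = reporter-only cells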
# NCOA1 inh – human NCOA1 inhibition. actives 0.12% (n = 360,000). HEK293 GAL4-SRC1 luciferase reporter, luminescence. inhibition, % at 3.6 µM. Q15788;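 active means inhibition above the campaign mean plus 3 SD, with each screening campaign given its own cutoff, cut at about 60% in these data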;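 further: 0% = DMSO treated cells and 100% = gossypol at 36 µM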
# GalR3 antag – antagonists of human GalR3 | HEK293 GalR3-CNG cAMP membrane potential fluorescence; galR3 body fused to GalR1 C-terminus | actives 0.44% (n = 360,000) | inhibition, % at 3 µM;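 active means inhibition above the screen-wide average plus 3 SD, cut at about 13% in these data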;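 further: forskolin and galanin both at EC90 stimulate the cells; cAMP rise reported by CNG channel membrane potential dye signal; 0% = forskolin plus galanin with DMSO and 100% = forskolin alone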
# NCOA2 inhibitor – human SRC2 (NCOA2) inhibition. Q15596. HEK293 GAL4-SRC2 luciferase reporter, luminescence. inhibition, % at 9 µM. actives 0.17% (n = 370,000);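 active means inhibition above the mean inhibition of all tested compounds plus 3 SD, set per campaign, cut at about 52% in these data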;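 further: 0% = DMSO treated cells and 100% = cells given Gossypol at 36 µM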
# NCOA3 inh – inhibits human SRC3 coactivator | Q9Y6Q9 | HEK293 GAL4-SRC3 luciferase reporter, luminescence | inhibition, % at 3.6 µM | actives 0.17% (n = 360,000) | AID 588352;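 active means inhibition above a per-campaign cutoff, the mean of all compounds plus 3 SD, cut at about 60% in these data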;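 further: 0% = DMSO-treated cells and 100% = gossypol-treated cells at 36 µM; higher means less SRC3-driven luciferase light from the GAL4 reporter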
# Gal4-VP16 ctr – VP16 inhibition counter-screen for COUP-TFII; actives 25% (n = 2,500); HEK293 Gal4-VP16 luciferase reporter, luminescence; AID 687007; inhibition, % at 8.5 µM; shares compounds with NR2F2 inh; in the data active means inhibition above about 13%
# NR2F2 inh conf – confirmation of human COUP-TFII (NR2F2) inhibitors; AID 687008; actives 45% (n = 2,500); shares compounds with NR2F2 inh; inhibition, % at 8.5 µM; HEK293 NGFI-A luciferase reporter, luminescence;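 active means mean inhibition over three repeats above a set limit taken from the earlier primary screen, cut at about 38% in these data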;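 further: 100% = cells given the luciferase reporter alone without the COUP-TF2 vector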
# * = called active by the depositor; nt = not tested or not shown.
SMILES,LRH-1 inv ag,NR2F2 inh,NCOA1 inh,GalR3 antag,NCOA2 inhibitor,NCOA3 inh,Gal4-VP16 ctr,NR2F2 inh conf
CN(c1cccc(NC(=O)c2ccc(N(C)S(=O)(=O)c3ccccc3)cc2)c1)S(C)(=O)=O,28,63*,21,-7,12,23,-5,28
O=S1(=O)c2ccc(Br)cc2OC[C@@H](Cc2ccccc2)N1Cc1cn(Cc2ccc(Cl)cc2)nn1,nt,-7,nt,nt,15,nt,nt,nt
COc1cc2c(cc1OC)C(c1c(-c3c(Cl)cccc3Cl)noc1C)=NCC2,-8,14,11,-3,-12,-13,nt,nt
FCCCOc1ccc(-c2nccc(-c3ccccn3)n2)cc1,-35,8,-23,-5,4,-6,nt,nt
CC1(Cc2ccccc2OC(F)(F)F)C(=O)Nc2ccc(OC(F)(F)F)cc21 (configuration not stated),22,15,16,-7,-10,1,nt,nt
O=C(CSc1nnc(COc2ccc(Cl)cc2)n1Cc1ccco1)Nc1ccc2c(c1)OCO2,nt,21,nt,nt,4,nt,nt,nt
O=C(/C=C/c1ccccc1)CCN1CCOCC1,-15,-6,-41,-5,-8,-4,nt,nt
Cc1nc2ccc(NC(=O)c3cccs3)cc2c(=O)n1Cc1ccc(Cl)cc1,51,59*,28,-13,10,37,8,46*
COc1ccc(CNCC#CC2=CCCCC2)c(OC)c1,nt,-39,nt,nt,18,nt,nt,nt
CCC(=O)c1ccc(OCc2ccccc2)c(OC)c1,-117,-72,-72,-5,-14,-84,nt,nt
CC(C)C[C@@H]1COc2cc(Br)ccc2S(=O)(=O)N1Cc1cn(Cc2ccccc2)nn1,nt,-3,nt,nt,14,nt,nt,nt
CCOc1ccccc1C(=O)Nc1cc2c(cc1N1CCCC1)n(CC)c(=O)n2CC,47,41*,24,-10,-3,32,-3,22
O=C(c1sccc1Cl)N1CCC(n2nnc3ncccc32)CC1,nt,15,nt,nt,-16,nt,nt,nt
CN(CC#CC1=CCCCC1)/C(N)=N/C(=O)OCc1ccccc1,nt,12,nt,nt,10,nt,nt,nt
C[C@@H]1ON(C)[C@H]2C[C@H]3c4[nH]c5c(-c6ccc7c(c6)OCO7)cccc5c4CCN3C[C@@H]12,nt,-4,nt,nt,-31,nt,nt,nt
CCOCC(=O)Nc1nc2ccc(C)cc2s1,-106,-40,-113,-6,-83,-55,nt,nt
c1ccc(CNc2ncnc3scc(-c4cccs4)c23)nc1,2,60*,11,-6,4,31,-1,31
COc1ccc(C(C)=O)cc1CSc1nnc(Nc2ccccc2)s1,23,50*,7,-14,9,38,3,36
Cc1ccc(-c2cc3onc(-c4ccccc4)c3c(=O)n2C)cc1,24,43*,23,-3,2,19,34*,72*
COc1cccc2c(NCc3ccccc3)nc(-n3c(N)nc4ccccc43)nc12,nt,100*,nt,nt,nt,nt,49*,18
FC(F)(F)c1cccc(NC(=S)N(CCCN2CCCC2)Cc2cccn2Cc2ccc(Cl)cc2)c1,13,38*,1,-4,2,38,-2,1
CN(C(=O)c1cnc(N2CCN(c3ncccn3)CC2)c2ccccc12)c1ccc(Cl)cc1,0,-6,10,-4,-36,4,nt,nt
COc1cccc(/C=C2\SC(=S)N(CCCC(=O)N3CCCCC3CCO)C2=O)c1 (configuration not stated),10,39*,18,2,52,18,31*,20
Cc1ccccc1CN1CCCCC(NC(=O)c2ccc(-c3ccccc3)cc2)C1=O (configuration not stated),nt,57*,nt,nt,16,nt,-15,41*
Cc1cc2c(NCc3ccccc3)ncnc2s1,26,49*,30,-4,29,24,-4,26
SMILES,LRH-1 inv ag,NR2F2 inh,NCOA1 inh,GalR3 antag,NCOA2 inhibitor,NCOA3 inh,Gal4-VP16 ctr,NR2F2 inh conf
CCOC(=O)[C@@]12CN(C(=O)OC(C)(C)C)CC=C1N(Cc1ccc(OC)cc1)C(=O)[C@H]2CC(=O)NCC12CC3CC(CC(C3)C1)C2,nt,10,nt,nt,1,nt,nt,nt
Cc1ccccc1CS(=O)(=O)Cc1ccc(C(=O)Nc2cccc(Cl)c2F)o1,nt,14,nt,nt,-7,nt,nt,nt
COC(=O)[C@]12C[C@H](CC(=O)NCCC(C)C)C(=O)N(CCc3ccc(OC)c(OC)c3)C1=C[C@H](C(C)C)O[C@@H]2C1CC1,nt,1,nt,nt,24,nt,nt,nt
O=C(CSc1ncnc2ccccc12)NCCc1ccccc1,15,4,-25,0,5,7,nt,nt
CO[C@H]([C@H](C)/C=C/N(C)C=O)[C@@H](C)C(=O)CC[C@H](C)[C@H](O)[C@H](C)[C@H]1OC(=O)/C=C/C(C)=C/C[C@H](O)C[C@@H]2C=CC[C@@H](C[C@H](OC)[C@@H](C)[C@@H](OC)C[C@@H](OC)[C@@H]1C)O2,nt,32,nt,nt,nt,nt,nt,nt
O=C(OC12CCCN(C1)/C(=C/c1ccc(Cl)cc1)C2)c1ccco1 (configuration not stated),nt,-17,nt,nt,2,nt,nt,nt
CCC(C(=O)Nc1ccccc1N1CCCC1)c1ccccc1F (configuration not stated),nt,17,nt,nt,10,nt,nt,nt
CSCCCNC(=O)c1oc(=O)c2ccccc2c1-c1ccc(C)cc1,nt,9,nt,nt,12,nt,nt,nt
COc1ccc(C(=O)C2CCN(c3ncnc4sccc34)CC2)cc1,nt,76*,nt,nt,nt,nt,5,68*
O=C(Nc1ccc2nc3n(c(=O)c2c1)CCCCC3)c1c(F)ccc([N+](=O)[O-])c1F,4,43*,-156,-5,71*,0,60*,79*
COc1ccccc1NC(=O)C(C)OC(=O)c1cc2ccccc2[nH]1 (configuration not stated),30,38*,7,-4,39,0,1,42*
CC(C)(C)c1ccc(C(=O)O/N=C(\N)c2ccccn2)cc1,88*,95*,90*,-5,86*,88*,74*,101*
Nc1cc[n+](CC(=O)c2ccc3c(c2)OCCO3)cc1,40,40*,-10,-3,30,17,-3,16
COc1ccccc1-c1oc2ccccc2c1-c1ccc2c(c1)OCO2,15,4,3,-4,-43,-5,nt,nt
COc1ccc(NC(=S)N(Cc2cccc(Br)c2)CC2CCC(C(=O)O)CC2)cc1 (configuration not stated),5,-7,-9,-4,-26,8,nt,nt
CCOC(=O)Cc1ccc(NC(=O)c2ccc(C(C)(C)C)cc2)cc1,29,58*,3,-4,78*,9,46*,53*
COc1ccc(Cc2noc(CN3CCN(c4ccc(Cl)cn4)CC3)n2)cc1OC,11,41*,27,-6,19,39,-7,13
COc1ccc(S(=O)(=O)N2CCN(CCO)CC2)cc1-c1nnc2c3ccccc3c(C)nn12,14,-8,-8,11,-21,-2,nt,nt
Cc1nn(C)c(C)c1N1C(=O)c2cccc3c(N)ccc(c23)C1=O,14,15,-26,12,6,5,nt,nt
COC(=O)[C@]12C[C@H](CC(=O)NCCCN3CCCC3=O)C(=O)N(Cc3ccco3)C1=C[C@H](C(C)C)O[C@@H]2C1CC1,nt,8,nt,nt,30,nt,nt,nt
CC(C)(C)c1ccc(C(=O)Nc2cc(Cl)ccc2-c2nn[nH]n2)cc1,nt,-13,nt,nt,nt,nt,nt,nt
